Reference: PubChem BioAssay AID624037 (The Scripps Research Institute Molecular Screening Center, 2012)
Hit rate of the full screen: of about 360,000 compounds, about 700 (0.19%) were called active. For the sample, actives were picked, then their nearest neighbours and some compounds at random. Values without a mark were called inactive.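 The calls were made as follows: active = activation above the run's mean over test compounds plus 3 SD (cut at about 23% in these data); inactive = the rest.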

Biological target: Muscarinic acetylcholine receptor M5 (Homo sapiens) (UniProt P08912)
Assay: CHRM5 activators raising intracellular calcium – CHO-K1 cells, Fluo-8 calcium fluorescence, primary screen (AID 624037);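 also: signal is peak over basal fluorescence ratio across the kinetic read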
Conditions: CHO-K1 hM5 cells, at 3 µM, hits give high values, 0% DMSO wells, 100% maximal acetylcholine response

Sequence of Muscarinic acetylcholine receptor M5 (Homo sapiens) (P08912 whole entry, looked up): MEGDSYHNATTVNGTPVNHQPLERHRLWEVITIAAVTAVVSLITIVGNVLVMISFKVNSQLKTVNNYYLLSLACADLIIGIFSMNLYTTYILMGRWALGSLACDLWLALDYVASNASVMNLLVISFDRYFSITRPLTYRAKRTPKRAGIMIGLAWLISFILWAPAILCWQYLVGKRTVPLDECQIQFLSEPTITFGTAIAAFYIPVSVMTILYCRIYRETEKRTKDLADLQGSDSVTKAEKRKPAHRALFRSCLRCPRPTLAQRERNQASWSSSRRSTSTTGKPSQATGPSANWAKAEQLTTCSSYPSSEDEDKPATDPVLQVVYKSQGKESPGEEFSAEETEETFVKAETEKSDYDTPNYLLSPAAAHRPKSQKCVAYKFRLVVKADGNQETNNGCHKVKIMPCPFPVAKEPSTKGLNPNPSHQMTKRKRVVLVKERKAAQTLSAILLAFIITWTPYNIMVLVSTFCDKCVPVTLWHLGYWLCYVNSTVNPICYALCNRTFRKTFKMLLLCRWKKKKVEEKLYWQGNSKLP

| Structure (SMILES) | activation |
| --- | --- |
| N#CC1(Nc2ccc3c4c(cccc24)CC3)CCCCC1 | 37.2% (active) |
| O=C(Cc1ccc(Cl)cc1)NC(=S)Nc1ccccc1O | 75.2% (active) |
| COc1cc(NC(=S)NCCSc2ccc(C)cc2)cc(OC)c1 | 0.65% |
| CCc1ccc(NC(=O)Cn2nnc(C(=O)NCc3ccc4c(c3)OCO4)c2N)cc1 | -3.78% |
| O=C(Cc1c(Cl)cccc1Cl)NC1CC1 | -4.03% |
| CC1(C)OC(=O)C2=C(CC(c3ccccc3)OC2CCc2ccccc2)O1 (stereo not given) | -0.45% |
| Cn1nc(N)c2ncc(C(Cl)(Cl)Cl)nc21 | -0.27% |
| CCCC(C)C(=O)Nc1ccc(NC(C)=O)cc1 (stereo not given) | 0.87% |
| CCOc1ccc(NC(=O)N(CC(C)C)CC(C)C)cc1 | -3.79% |
| COc1cccc(CNc2nc3cc(-c4csc5ccccc45)sc3c(=O)n2C)c1 | -0.3% |
| CN(C)/C=C/C(=O)c1cnc2sccn2c1=O | -2.29% |
| Cn1cccc1C(C#N)c1ccccc1C#N (stereo not given) | -3.67% |
| Cc1ccc(C)c(NS(=O)(=O)c2ccc(OCC(=O)NCc3cccnc3)cc2)c1 | -1.65% |
| CC(=O)OC(C)C[N+](C)(C)C (stereo not given) | 99.8% (active) |
| O=C(CN(C(=O)CCC(=O)Nc1nccs1)c1ccc(F)cc1)NCc1ccc2c(c1)OCO2 | -1.79% |
| O=C(Cn1nc(Cc2cccnc2)c2ccccc2c1=O)NCC1COc2ccccc2O1 (stereo not given) | 1.51% |
| Cc1cccc(C)c1-n1nnnc1C1(C)CCC(=O)N1CCOc1ccccc1 (stereo not given) | 4.47% |
| Cc1nnc(SCC(=O)Nc2ncc3c(n2)CC(C)(C)CC3=O)s1 | -1.69% |
| CC(C)(C)N(Cc1ccccc1)C(=O)c1ccncc1 | -0.8% |
| Cc1cccc2c1N(CCOc1ccccc1)C(=O)C2=O | 30.5% (active) |
| c1ccc(C(=NNc2nc3ccccc3s2)c2ccccn2)cc1 | 58.8% (active) |
| O=C1C(=O)N(CC2COc3ccccc3O2)c2ccccc21 (stereo not given) | 26.9% (active) |
| O=C(NCCN=C1NS(=O)(=O)c2ccccc21)c1ccc(S(=O)(=O)N2CCOCC2)cc1 | -1.87% |

| Structure (SMILES) | activation |
| --- | --- |
| COc1ccc(C(=O)/C=C/Nc2ccccn2)cc1 | 78% (active) |
| COc1ccc(S(=O)(=O)N2CCC(C(=O)NCCC(=O)Nc3ccccc3OC)CC2)cc1 | -1.33% |
| CCOc1ccc(Cn2nnc(C(=O)NCc3ccccc3)c2N)cc1 | 34.7% (active) |
| O=c1ccc(S(=O)(=O)N2CCCC2)cn1Cc1nc(-c2ccccc2)no1 | -5.43% |
| N#CC1(Nc2ccc(-c3ccc(Cl)cc3)cc2)CCCC1 | -3.18% |
| CC(=O)Oc1ccc(Cn2c(C)c(C(=O)NCc3ccc(C#N)cc3)sc2=O)cc1 | 47.2% (active) |
| Cc1nc(C)c2c(c1C(F)(F)F)-c1ccccc1C2(F)F | -0.42% |
| O=c1[nH]cnc(O)c1C(c1ccc(F)cc1)c1c(O)nc[nH]c1=O | 0.85% |
| COc1ccccc1C(=O)Oc1ccc(N2C(=O)CCC2=O)cc1 | -1.29% |
| CCCCC[C@H]1CN(C2CCCCC2)C(=O)[C@@H]1CC(=O)NCc1ccc(OC)cc1 | -4.19% |
| COc1cc(C(=S)NCc2ccccc2)cc(Br)c1O | -4.14% |
| CC1CCN(S(=O)(=O)c2ccc3ncn(CC(=O)N(C)C4CCCCC4)c(=O)c3c2)CC1 | -0.64% |
| CC(=O)NCC(=O)N(Cc1ccco1)C1(C(=O)NC2CCCC2)CCCCC1 | -0.72% |
| CCN(CC)CCCNC(=O)c1ccc2c(=O)n(Cc3ccc4c(c3)OCO4)c(=S)[nH]c2c1 | -16.7% |
| Nc1nc2c(ncn2[C@@H]2O[C@H](CNCc3ccc(OCCCN4CCOCC4)cc3)[C@@H](O)[C@H]2O)c(=O)[nH]1 | 0.62% |
| CCOCCCNC(=O)c1ccc(CS(=O)(=O)c2cccc(C(F)(F)F)c2)o1 | -2.51% |
| Cn1cc(CNC(=O)c2ccc(OC3CCN(Cc4ccccn4)CC3)cc2)cn1 | -4.97% |
| CC(C)[C@H](NC(=O)Nc1ccc(S(N)(=O)=O)cc1)C(=O)O | -2.17% |
| COc1cccc(CNc2nc(NCc3cccs3)nc3ccsc23)c1 | 27.2% (active) |
| COC(=O)c1ccc(OC(=O)c2nn(C)cc2Cl)c(OC)c1 | -3.16% |
| CCOCCCNC(=S)Nc1ccc2nc(N3CCN(CC)CC3)cc(C)c2c1 | -4.11% |
| COc1cc(Cl)c(S(=O)(=O)n2cnc(C)c2)cc1Cl | 0.51% |
| Cc1cc(C(=O)NNC(=S)Nc2ccccc2C)cs1 | -0.42% |

| Structure (SMILES) | activation |
| --- | --- |
| CC/C(=N\NC(=O)c1c(C)nc2ccccn12)c1ccc(Cl)cc1 | -4.55% |
| O=C(C1CCN(S(=O)(=O)c2cccs2)CC1)N1CCCCCC1 | -3.68% |
| COCC1CCCN(C(=O)c2ccc3oc(C(C)C)nc3c2)C1 (stereo not given) | -5.48% |
| CC(C)CCN1CCN(Cc2cn[nH]c2C2CCCCC2)CC1CCO (stereo not given) | -10.3% |
| CCCCN(C)CCNC(=O)CSCc1ccc(C)cc1 | -6.02% |
| Cc1ccc(O)c(/C=N/NC(=O)COc2ccc3c(C)cc(=O)oc3c2)c1 | -0.84% |
| O=C(COC(=O)Cc1ccc(Br)cc1)Nc1ccc(N2CCOCC2)cc1 | 4.95% |
| CC(=O)Nc1cccc(-c2cc3nc(NCc4cccnc4)n(C)c(=O)c3s2)c1 | 0.81% |
| COc1ccc(Cl)cc1S(=O)(=O)N1CCC(O)(c2ccc(Cl)cc2)CC1 | -0.77% |
| COc1ccccc1C(=O)NC(CCSC)C(=O)NNC(=O)c1csc(N2CCOCC2)n1 (stereo not given) | -2.2% |
| CCn1cc(C(=O)NCC2COc3ccccc3O2)c2cc(OC)c(OC)cc2c1=O (stereo not given) | 1.23% |
| Cc1ccc(C(=O)N(CC(=O)NC2CCCC2)c2ccc(F)cc2)s1 | -2.46% |
| O=C(O)CC/C(=N\NC(=O)c1ccc(F)cc1)c1ccc(Br)cc1 | -1.22% |
| Cc1ccsc1C1C(C#N)=C(N)OC2=C1C(=O)CC(C)(C)C2 (stereo not given) | -3.66% |
| CCCCC(=O)N1CC2(C)CN(C(=O)CCCC)CC(C)(C1)C2=O | 1.44% |
| O=C(/C=C(O)/C=C/c1ccc(O)cc1)/C=C/c1ccc(O)cc1 | 156% (active) |
| Cc1ccc(NC(=O)C(C)c2cccc(C(=O)c3ccccc3)c2)cc1 (stereo not given) | 5.38% |
| COC(=O)[C@]12CCCCC=C1N(CCC1=CCCCC1)C(=O)[C@H](CC(=O)N1CCSCC1)C2 | 0.77% |
| O=C(NCCSc1ncc(-c2ccccc2)[nH]1)c1ccco1 | -1.14% |
| Cc1occc(=O)c1OCc1c(Cl)cccc1Cl | -4.28% |
| CN1C(=O)c2cccc3c(N)ccc(c23)C1=O | 45.7% (active) |
| COc1cc(N2C(=O)CC3(CCCC3)CC2=O)cc(OC)c1OC | 1.4% |
| CN(C(=O)CN(CCO)CC(=O)N(C)C(C)(C)Cc1ccccc1)C(C)(C)Cc1ccccc1 | 39.7% (active) |

| Structure (SMILES) | activation |
| --- | --- |
| CCOC(=O)C1=C(CC)OC(N)=C(C#N)C1c1ccc(F)cc1F (stereo not given) | -0.33% |
| CCC(CC)NC(=O)CSc1nnc(-c2c[nH]c3ccccc23)o1 | -0.74% |
| CC1=CC=CN2C1=NC(=O)CC2(C)C(=O)N(CC(=O)NC1CCCC1)c1ccccc1C (stereo not given) | 0.83% |
| O=c1[nH]oc(O)c1-c1ncc(C(F)(F)F)cc1Cl | -1.47% |
| Cc1cc2nc3c(=O)n(Cc4ccccc4)c(=O)[nH]c3nc2cc1N | 86.1% (active) |
| COC(=O)c1sc(N)c(C(=O)OC)c1COC(=O)CNS(=O)(=O)c1ccc(C)cc1 | 1.46% |
| c1ccc2c(c1)OCC(CNc1ncnc3nc[nH]c13)O2 (stereo not given) | 108% (active) |
| COCCNc1ccc(-c2n[nH]c(=O)c3ccccc23)cc1[N+](=O)[O-] | -2.62% |
| CN(c1ccccn1)c1ncnc2[nH]ncc12 | -0.14% |
| CCN(CC)c1ccc(NC(=O)CN2C(=O)NC3(CCc4ccccc43)C2=O)cc1 (stereo not given) | 2.57% |
| CNC(=O)C1CN(C(=O)c2cccc(S(=O)(=O)N3CCc4ccccc43)c2)c2ccccc2O1 (stereo not given) | 2.34% |
| Cc1occc1C(=O)NC1CCCN(Cc2ccc(CC(C)C)cc2)C1 (stereo not given) | -1.97% |
| COc1ccc(-c2onc(C)c2-c2ccc3c(c2)OCCO3)c(O)c1 | 12.5% |
| COc1ccc(OCCCn2cccc2/C=C2/C(=N)N3OC(C)=CC3=NC2=O)cc1 | 0.09% |
| Cc1cc(OCC(=O)N(C)c2c(N)n(Cc3ccccc3)c(=O)[nH]c2=O)c(C(C)C)cc1Cl | -1.72% |
| COc1ccc(NC(=S)NCc2cccs2)c(OC)c1 | -3.29% |
| COc1ccc(COC(=O)c2ccc(Cl)c(S(=O)(=O)N3CCOCC3)c2)cc1F | -0.05% |
| O=C(Cn1cnc2c(OCc3ccccc3)ncnc21)NCc1nc2ccccc2[nH]1 | -0.16% |
| O=[N+]([O-])c1cc(C(F)(F)F)ccc1NCCc1ccncc1 | -2.99% |
| CC(=O)NC1=NN(C(C)=O)C(C)(c2ccc(C)cc2)S1 (stereo not given) | 1.09% |
| CCOC(=O)c1cnc(SC)nc1Sc1ccc(Cl)cc1Cl | -3.12% |
